# Results as given in article PMC7010328.
# Experiments:
# [1] = target: Nucleosome assembly protein 1-like 1 (UniProt P55209); experiment: cross-link between two proteins; cross-linking mass spectrometry
# [2] = target: Small ribosomal subunit protein uS11 (UniProt P62263); experiment: as above
# UniProt P55209, sequence (P55209 whole entry): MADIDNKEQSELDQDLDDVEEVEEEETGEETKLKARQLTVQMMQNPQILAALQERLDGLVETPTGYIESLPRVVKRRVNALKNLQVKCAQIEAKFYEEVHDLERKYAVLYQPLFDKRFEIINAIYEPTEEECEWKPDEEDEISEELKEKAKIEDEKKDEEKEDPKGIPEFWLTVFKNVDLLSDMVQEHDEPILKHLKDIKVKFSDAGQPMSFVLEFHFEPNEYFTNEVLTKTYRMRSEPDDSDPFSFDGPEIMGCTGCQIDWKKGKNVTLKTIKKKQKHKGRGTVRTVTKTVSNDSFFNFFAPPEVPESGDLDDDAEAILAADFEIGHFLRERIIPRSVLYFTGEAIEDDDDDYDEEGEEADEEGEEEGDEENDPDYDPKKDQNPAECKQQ
substance,measurement,setting,value
"60 kDa heat shock protein, mitochondrial, P10809",listed as a hit,[1],yes
same,listed as a hit,[2],yes
